The target in test [1] is Calcium and integrin-binding protein 1 (Homo sapiens) (UniProt Q99828). Briefly: Primary qHTS for Identification of Calcium Integrin Binding Protein 1 (CIB1) Competitor (AID 1508620).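 Further: GST tagged CIB1 binding a fluorescein labelled alphaIIb integrin peptide tracer; top concentration of the series differs between compounds; on the % scale 0 is the no-effect control and ±100 the full control effect.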 In a few lines: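 CIB1-GST (1 uM final) and compound incubated 15 min at room temperature before adding FITC-alphaIIb peptide tracer (100 nM final). Competition for binding read by fluorescence polarization (ex 480, em 540) after another 15 min at room temperature.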
Calcium and integrin-binding protein 1 (Homo sapiens), sequence (Q99828 whole entry, looked up): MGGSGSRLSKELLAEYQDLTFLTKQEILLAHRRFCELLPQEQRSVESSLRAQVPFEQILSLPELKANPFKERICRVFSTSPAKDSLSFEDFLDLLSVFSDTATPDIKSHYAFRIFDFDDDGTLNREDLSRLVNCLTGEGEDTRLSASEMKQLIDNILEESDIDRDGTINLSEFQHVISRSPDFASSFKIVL

Test [2] in a line: Primary qHTS for small molecule stabilizers of the endoplasmic reticulum resident proteome: Secreted ER Calcium Modulated Protein (SERCaMP) assay (AID 1508630). Further: potency means the concentration at half of the fitted maximal effect. In a few lines: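 The SH-SY5Y reporter protocol was run at 3 concentrations up to 38.3 uM (primary) or 11 concentrations (follow-up): 16 h compound, 100 nM thapsigargin for 4 h, then extracellular luciferase luminescence.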
Background: Quantitative high-throughput screening tests each substance at several concentrations.

Test [3] is described as follows: Cell Viability qHTS for small molecule stabilizers of the endoplasmic reticulum resident proteome (AID 1508629).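 Further: human SH-SY5Y neuroblastoma cells carrying the GLuc-SERCaMP reporter; compound exposure about 46 h in total before the viability read; on the % scale 0 is the no-effect control and ±100 the full control effect.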 As to conditions: cell viability counter-screen, 100 nM thapsigargin for final 4 h.
A short description of test [4]: Primary qHTS for inhibitors of nuclear receptor binding SET domain protein 2 (NSD2) in an isogenic RCH-ACV NSD2 p.E1099K mutant (9B) (AID 1645876). Further: nearly all actives have a fitted effect of over 70% in size. Further: potency means the concentration at half of the fitted maximal effect.
In test [5] the target is Protein phosphatase 1D (Homo sapiens) (UniProt O15297). Briefly: RapidFire Mass Spectrometry qHTS Assay for Modulators of WT P53-Induced Phosphatase 1 (WIP1) (AID 1347424).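 Further: amount of dephosphorylated VEPPL-S-QETFS peptide product formed by WIP1; series mostly up to about 63 µM; plate controls were DMSO wells for no effect and GSK830371 inhibitor control at 10 µM for full effect.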 An outline of the steps: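 RapidFire mass spectrometry measured dephosphorylated peptide after 5 min room-temperature reaction of 2 uM VEPPL-pS-QETFS with 10 nM WIP1 (50 mM Tris-HCl pH 7.5, 30 mM MgCl2, 0.1 mM EGTA, BSA), following 1 hr compound preincubation; 1 uM isotope-labelled product standard.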
Protein phosphatase 1D (Homo sapiens), sequence (O15297 whole entry, looked up): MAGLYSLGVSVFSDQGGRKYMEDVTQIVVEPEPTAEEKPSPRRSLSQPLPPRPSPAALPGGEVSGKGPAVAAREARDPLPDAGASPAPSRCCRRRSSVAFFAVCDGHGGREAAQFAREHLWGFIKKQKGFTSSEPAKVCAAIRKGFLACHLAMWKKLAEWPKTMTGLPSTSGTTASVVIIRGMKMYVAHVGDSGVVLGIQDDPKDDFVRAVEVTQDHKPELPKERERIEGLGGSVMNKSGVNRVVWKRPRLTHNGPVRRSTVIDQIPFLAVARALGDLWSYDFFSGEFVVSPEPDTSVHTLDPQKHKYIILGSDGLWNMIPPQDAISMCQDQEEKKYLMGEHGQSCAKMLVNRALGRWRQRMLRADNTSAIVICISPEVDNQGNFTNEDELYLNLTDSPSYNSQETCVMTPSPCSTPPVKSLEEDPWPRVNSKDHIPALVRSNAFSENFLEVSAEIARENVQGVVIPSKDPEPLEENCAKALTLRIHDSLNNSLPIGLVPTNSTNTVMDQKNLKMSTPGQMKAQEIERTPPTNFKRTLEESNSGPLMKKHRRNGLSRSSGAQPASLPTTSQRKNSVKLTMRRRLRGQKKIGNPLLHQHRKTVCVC

Test [6] can be described thus: Primary qHTS for inhibitors of La Crosse Virus (LACV) - induced cell death in SH-SY5Y cells (AID 1508616).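 Further: top concentration of the series differs between compounds; 0% = infected DMSO wells and 100% = uninfected DMSO wells; higher means more rescue of cells from virus-induced death.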 An outline of the steps:
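Cytopathicity rescue screen: compounds pinned onto SH-SY5Y cells, which are then infected with LACV (MOI 0.01) and held 6 days at 37C. Percent activity is scaled between infected DMSO control and uninfected DMSO control.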

Test [7] concerns the target Calcium and integrin-binding protein 1 (Homo sapiens) (UniProt Q99828). Briefly: Validation qHTS for Identification of Calcium Integrin Binding protein 1 (CIB1) Competitor (AID 1508618). Further: on the % scale 0 is the no-effect control and ±100 the full control effect. In a few lines: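 Displacement of FITC-alphaIIb peptide (100 nM) from CIB1-GST (1 uM) is monitored by polarization in quantitative HTS format; buffer carries 5 mM CaCl2 and 125 mM NaCl at pH 7.4, incubations are at room temperature.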

The nature of test [8]: Counterscreen qHTS for small molecule stabilizers of the endoplasmic reticulum resident proteome: GLuc-NoTag assay (AID 1508627).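 Further: SH-SY5Y cells given compound then 100 nM thapsigargin to empty ER calcium; series mostly up to about 76 µM; 0% = thapsigargin alone and -100% = DMSO vehicle control.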 In a few lines:
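Counterscreen line: SH-SY5Y-GLuc-NoTag cells, treated with compound 19 hr before a 4 hr, 100 nM thapsigargin calcium depletion. Secreted Gaussia luciferase in the medium was measured by luminescence after coelenterazine was added (0.07x final), with cells unlysed.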

Test [9] is described as follows: Confirmatory qHTS for small molecule stabilizers of the endoplasmic reticulum resident proteome: Secreted ER Calcium Modulated Protein (SERCaMP) assay (AID 1508628). Further: series mostly up to about 76 µM; on the % scale 0 is the no-effect control and ±100 the full control effect; nearly all actives have a fitted effect of over 40% in size. An outline of the steps: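 GLuc-SERCaMP-expressing SH-SY5Y cells, pretreated 16 h with compound, are challenged with thapsigargin to empty ER calcium stores; after 4 h, coelenterazine is added directly to the medium and luminescence is imaged.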

A short description of test [10]: A High-Content qHTS Against Drug Library for the Identification of Small Molecules that Inhibit DYT1 Early Onset Primary Dystonia-Associated Cell Pathology (AID 1645839; calls by dose curve; further: series mostly up to about 46 µM). In a few lines: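 High-content imaging quantified EGFP-TorsinA mislocalization in HEK293-derived cells inducibly expressing DYT1 mutant torsinA, after 48 h exposure to compound given together with tetracycline induction. Cell count served as a toxicity channel alongside %pathology.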

For test [11], the target named is Cytochrome P450 2D6 (Homo sapiens) (UniProt P10635). Nature of the test: Cytochrome P450 family 2 subfamily D member 6 (CYP2D6) small molecule antagonists: luciferase biochemical (cell-free) qHTS assay (AID 1645840; active means well fitted curve in the direction sought with a large enough effect in the repeat runs; an effect the other way counts as inactive or inconclusive; further: series mostly up to about 57 µM; on the % scale 0 is the no-effect control and ±100 the full control effect; nearly all actives have a fitted effect of over 55% in size). An outline of the steps:
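P450-Glo CYP2D6 system: proluciferin substrate converted by enzyme to luciferin, read by luminescence proportional to activity. Enzyme-substrate mix with compound 10 min at room temperature, then NADPH regeneration 1 h before detection reagent.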

The target in test [12] is Cytochrome P450 2C9 (Homo sapiens) (UniProt P11712). Briefly: Cytochrome P450 family 2 subfamily C member 9 (CYP2C9) small molecule antagonists: luciferase biochemical (cell-free) qHTS assay (AID 1645842; active means well fitted curve in the direction sought with a large enough effect in the repeat runs; an effect the other way counts as inactive or inconclusive; further: nearly all actives have a fitted effect of over 55% in size; further: potency means the concentration at half of the fitted maximal effect). In a few lines:
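P450-Glo CYP2C9 system: proluciferin substrate with enzyme in mix containing 0.4% BSA, 10 min at room temperature, then NADPH regeneration solution added and incubated 1 h at 37C. Detection reagent stopped reaction; luminescence read after 20 min as RLU.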

The target of a further test is Papain (Carica papaya) (UniProt P00784). Nature of the test: Primary qHTS assay for inhibitors of the protease papain (AID 1645873).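 Further: papain turnover of Z-FR-AMC read as the AMC fluorescence gain over 10 min; series mostly up to about 50 µM; on the % scale 0 is the no-effect control and ±100 the full control effect.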
Papain (Carica papaya), sequence (P00784 whole entry, looked up): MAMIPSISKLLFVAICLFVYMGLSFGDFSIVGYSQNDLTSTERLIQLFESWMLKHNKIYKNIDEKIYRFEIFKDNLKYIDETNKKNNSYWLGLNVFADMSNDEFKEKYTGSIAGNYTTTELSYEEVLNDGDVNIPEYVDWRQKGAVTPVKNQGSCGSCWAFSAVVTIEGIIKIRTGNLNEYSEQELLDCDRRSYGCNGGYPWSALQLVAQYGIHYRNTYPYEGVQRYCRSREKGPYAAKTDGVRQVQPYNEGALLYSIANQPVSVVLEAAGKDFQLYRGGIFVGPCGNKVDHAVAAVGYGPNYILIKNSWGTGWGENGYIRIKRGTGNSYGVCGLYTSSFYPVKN
Test [13] in a line: qHTS to identify inhibitors of the type 1 interferon - major histocompatibility complex class I in skeletal muscle: primary screen against the NCATS Mechanism Interrogation Plate v5.0 (MIPE) Libary (AID 1347411).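 Further: plate controls were vehicle for no effect and reference inhibitor for full effect; nearly all actives have a fitted effect of over 65% in size.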 In a few lines:
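HLA-B HiBit myoblasts, dexamethasone-free medium + 4 ng/ml IFN-b, 24 h compound, 11-pt 1:3 from 46 uM final. Readout: Nano-Glo HiBiT lytic luminescence after 10 min lysis, RT.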

Test [14] in a line: Validation qHTS assay for inhibitors of Activation Induced Cytidine Deaminase (AID): UDG Counterscreen signal (AID 1347427). Further: 0% is about no effect. In a few lines:
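Fluorescence at 560 nm excitation, 665 nm emission reports UDG signal after 250 mM NaOH (2x) addition and 30 min. Enzymes (AID 1 uM, UDG 2 U/mL, at 4/3x) preincubated 10 min with compound, then 4 h with 4x 250 nM DJC20/DJC23 substrate at room temperature.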

Test [15] addresses Single-stranded DNA cytosine deaminase (Homo sapiens) (UniProt Q9GZX7). Nature of the test: Validation qHTS assay for inhibitors of Activation Induced Cytidine Deaminase (AID): AID signal (AID 1347429). Further: on the % scale 0 is the no-effect control and ±100 the full control effect. An outline of the steps:
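AID+UDG coupled FRET deamination; cpds up to 114 uM final; DJC20/DJC23 substrate, 4 hr RT; NaOH stop, 30 min RT; read Ex 540/Em 590.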

Test [16] deals with Protein phosphatase 1D (Homo sapiens) (UniProt O15297). Nature of the test: Rhodamine-PBP qHTS Assay for Modulators of WT P53-Induced Phosphatase 1 (WIP1) (AID 1347425). Further: % of control where 0% means no effect. In a few lines: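 5 nM WIP1 + 10 uM Rh-PBP, 50 mM Tris pH 7.5, 30 mM MgCl2, 1 mM TCEP, 0.1 mM EGTA, BSA; cpds pinned, 1 hr RT; + 10 uM phosphopeptide; fluorescence 1-min reads x 11 min; delta = f1 - f0.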

Values joined by “and” are separate entries in the source; they are usually repeats but may differ in a detail not shown here. Identical values can stand only once. Results filed as inconclusive are left out. Some structures have more than one record in an assay (separate samples or runs), and their calls can disagree. Active and inactive are the calls of the source. Unless noted, the call rests on the fitted dose curve; in most records, active means well fitted curve in the direction sought with a large enough effect; inconclusive means small, poorly fitted or top-dose-only effect, or another doubt; inactive means no such curve, though single readings can be large; an effect the other way counts as inactive or inconclusive.

Cytochrome P450 2D6 (Homo sapiens), sequence (P10635 whole entry, looked up): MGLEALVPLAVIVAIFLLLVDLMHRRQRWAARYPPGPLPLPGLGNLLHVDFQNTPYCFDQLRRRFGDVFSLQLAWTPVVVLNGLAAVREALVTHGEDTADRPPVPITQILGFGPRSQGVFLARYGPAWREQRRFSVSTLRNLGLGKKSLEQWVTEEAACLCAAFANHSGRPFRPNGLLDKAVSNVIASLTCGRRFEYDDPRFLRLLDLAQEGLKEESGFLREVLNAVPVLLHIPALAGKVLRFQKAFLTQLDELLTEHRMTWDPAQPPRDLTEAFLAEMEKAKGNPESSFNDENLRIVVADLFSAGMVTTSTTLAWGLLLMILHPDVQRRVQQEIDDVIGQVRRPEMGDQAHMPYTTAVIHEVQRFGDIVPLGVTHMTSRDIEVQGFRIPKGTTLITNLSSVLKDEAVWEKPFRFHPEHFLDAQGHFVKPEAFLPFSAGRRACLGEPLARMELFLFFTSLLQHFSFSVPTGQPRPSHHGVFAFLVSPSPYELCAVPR
Cytochrome P450 2C9 (Homo sapiens), sequence (P11712 whole entry, looked up): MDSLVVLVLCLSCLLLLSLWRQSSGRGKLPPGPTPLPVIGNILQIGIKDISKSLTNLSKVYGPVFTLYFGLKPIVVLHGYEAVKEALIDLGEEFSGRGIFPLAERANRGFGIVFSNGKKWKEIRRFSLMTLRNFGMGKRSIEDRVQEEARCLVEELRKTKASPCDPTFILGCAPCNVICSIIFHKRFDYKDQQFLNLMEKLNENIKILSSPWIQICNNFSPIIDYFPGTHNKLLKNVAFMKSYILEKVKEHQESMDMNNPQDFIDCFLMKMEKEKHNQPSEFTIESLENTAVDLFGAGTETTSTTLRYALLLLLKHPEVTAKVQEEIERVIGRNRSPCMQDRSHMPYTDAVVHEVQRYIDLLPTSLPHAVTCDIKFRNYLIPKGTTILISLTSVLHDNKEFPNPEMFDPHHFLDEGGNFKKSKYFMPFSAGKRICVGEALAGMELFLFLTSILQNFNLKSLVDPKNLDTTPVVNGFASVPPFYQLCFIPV
Single-stranded DNA cytosine deaminase (Homo sapiens), sequence (Q9GZX7 whole entry, looked up): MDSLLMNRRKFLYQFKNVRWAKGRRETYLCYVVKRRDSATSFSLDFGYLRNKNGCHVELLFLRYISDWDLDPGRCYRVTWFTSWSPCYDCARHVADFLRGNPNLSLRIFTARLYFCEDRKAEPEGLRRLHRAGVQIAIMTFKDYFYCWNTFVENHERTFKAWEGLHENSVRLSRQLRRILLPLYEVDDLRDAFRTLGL

Turning to `CC(C=CC1=C(C)CCCC1(C)C)=CC=CC(C)=CC(=O)O`, in test [1], the outcome was inactive. Besides, in [2], the Potency result is “inactive”.
Regarding `COc1ccc(-c2ccc3c(N4CCOCC4)nc(N4C[C@@H](C)O[C@@H](C)C4)nc3n2)cc1CO`, in test [1], the outcome was inactive. Moreover, in test [3], the max response is -27.3% (inactive). Also, the Potency in [2] was 14.9 µM (active); in test [4], 662 nM (active).
For `Nc1nc2c(ncn2COCCO)c(=O)[nH]1`, the Potency entry in test [5], in [7], in test [8], in [9], in test [2] and in test [10] was “inactive” in each case. Further, the Potency result (in test [11]; in test [12]; with Papain (Carica papaya); in test [4]) was “inactive” in each case. Moreover, the call in [6] and in [1] was inactive. Further, in test [3], the max response is 1.71% (inactive).
For `CN(C)C(=O)c1ccc(S(=O)(=O)c2ccc(NC(=O)[C@@](C)(O)C(F)(F)F)c(Cl)c2)cc1`, the Potency result in test [13], in [2] and in [11] was “inactive” each time. Further, the Potency in test [12] is 6.74 µM (active).
`Cc1c(CCOc2ccc(C(=O)O)cc2)c2cc(Cl)ccc2n1C(c1ccccc1)c1ccccc1`: the Potency entry in test [13], in [2] and in test [4] was “inactive” in each case.
With `O=S(=O)(N=Cc1c(O)ccc2ccccc12)c1cccs1`, in [1], the outcome was inactive. Further, the Potency entry in [2] is “inactive”.
`Cc1ccccc1C(OCCN(C)C)c1ccccc1` (centres undefined): the Potency entry in test [5], in test [15], in [7], in test [8], in [10] and in [12] was “inactive” throughout. Also, the Potency result (with Papain (Carica papaya); in test [4]) was “inactive” each time. For the same compound, the compound was classed as inactive in [14], in [6] and in [1].
In the case of `COc1ccc(-c2ccc3c(N4CCOC[C@H]4C)nc(N4CCOC[C@H]4C)nc3n2)cc1CO`, in test [1], the outcome was inactive. In addition, in [2], the Potency result is “inactive”.
With `Cc1c(CN2CCN(C(=O)C(C)C)CC2)sc2c(N3CCOCC3)nc(-c3cnc(N)nc3)nc12`, the outcome in test [1] was inactive.
`COc1ccccc1[C@H](c1cccc2ccccc12)[C@@](C)(C#N)C(=O)N1CCC(c2cccc(C(F)(F)F)c2)CC1`: the Potency entry in test [13] and in [4] was “inactive” in each case.
Turning to `Cc1cnc(NC(=O)C2=C(O)c3ccccc3S(=O)(=O)N2C)s1`, the Potency entry in test [5], in test [10], in test [11] and in [4] was “inactive” throughout. Moreover, in test [6], the compound was called inactive. Moreover, in test [12], the Potency was 11 µM (active) and inactive.
As to `CCCCCCCc1ccc(CCc2cccc(O)c2C(=O)O)cc1`, the Potency result in test [13] and in [2] was “inactive” throughout.
Regarding `CCOc1ccn(-c2ccc(F)cc2)c(=O)c1C(=O)Nc1ccc(Oc2ccnc(N)c2Cl)c(F)c1`, the Potency result in [13], in test [2], in test [11] and in [12] was “inactive” throughout. Also, the Potency in test [4] is 7.28 µM (active) and 11.8 µM (active).
On to `COc1ccccc1-c1cccc(-c2c(O)c3cc(C#N)c(Cl)cc3[nH]c2=O)c1`, for which the Potency entry in test [13], in [2] and in test [4] was “inactive” in each case. Further, in [12], the Potency is 35.5 µM (active).
Turning to `CNC(=O)c1ccccc1Sc1ccc2c(/C=C/c3ccccn3)n[nH]c2c1`, the Potency entry in test [5] and in test [10] was “inactive” throughout. For the same compound, the outcome in test [1] was inactive. In addition, the Potency in test [12] is 3.47 µM (active); in test [4], 750 nM (active) and 916 nM (active) and 4.17 µM (active).
`CCOC(=O)N[C@@H]1CC[C@@H]2[C@@H](C1)C[C@H]1C(=O)O[C@H](C)[C@H]1[C@@H]2C=Cc1ccc(-c2cccc(F)c2)cn1`: the result in test [1] was inactive. The Potency result in test [2] was “inactive”.
With `O=c1n(CCCN2CCN(c3cccc(Cl)c3)CC2)nc2ccccn12`, the Potency result in test [5], in test [15], in test [7], in test [2], in test [10] and in test [12] was “inactive” throughout. The compound was classed as inactive in test [16], in [14], in test [6] and in test [1].
Turning to `O=C(C=Cc1ccc(/C=C/C(=O)Nc2ccc(C3=NCCN3)cc2)cc1)Nc1ccc(C2=NCCN2)cc1`, the result in [1] was inactive. Moreover, the Potency entry in test [2] was “inactive”.
Take `CC(=O)NC(C)c1ccc(Oc2ccc(OC(C)C)cc2)cc1` (centres undefined): the result in test [1] was inactive.
Turning to `CC(C)c1onc(-c2c(Cl)cccc2Cl)c1COc1ccc(/C=C/c2cccc(C(=O)O)c2)c(Cl)c1`, the Potency result in [13], in test [2] and in test [4] was “inactive” in each case.

Values taken from PubChem BioAssay (NCATS).
